For 40 molecules, outcome results are on record in PubChem BioAssay (EPA / NIEHS).

Each structure is given as a SMILES string. The source made the active and inactive calls. Rule for the calls: active = hit-call score of the fitted dose curve at least 0.9, where 1 is the maximum; inactive = score below 0.9.

The experiment in a line: CCTE_Harrill_HTTr_Apoptosis_MCF7: CCTE's 6-hour Apoptosis Assessment for the High-Throughput Transcriptomics (HTTr) Platform, in MCF-7 cells cultured in DMEM + 10% fetal bovine serum, Harrill Lab (AID 2284011). From the text:
This is a cell-based assay that evaluates apoptosis using high content imaging to evaluate activation of caspase-3/7 using the CellEvent Caspase 3/7 Green detection reagent in 384-well format.One of seven assay components measured from the CCTE_Harrill_HTTr_Apoptosis assay. This was part of a full screening experiment. This is a cell-based assay that evaluates apoptosis in MCF-7 cells cultured in DMEM + 10% fetal bovine serum. High content imaging is used to evaluate activation of caspase-3/7 using the CellEvent Caspase 3/7 Green detection reagent. Measurements are taken at 6 hours after chemical dosing in 384-well format.The assay component endpoint CCTE_Harrill_HTTr_Apoptosis_MCF7 was analyzed with bidirectional fitting relation to DMSO as the negative control and baseline of activity. Using a type of viability reporter, gain-of-signal activity can be used to evaluate activation of caspase-3/7 using the CellEvent Caspase 3/7 Green detection reagent to understand changes in apoptosis. To generalize the intended target to other relatable targets, this assay endpoint is annotated to cell cycle, where the subfamily is apoptosis.
Chemicals were tested in MCF7 cells in an eight point dilution series with a six hour exposure duration.
`O=C(O)CCCCCCCC(=O)O`: the outcome was inactive.
As for `OCCN1CCNCC1`, the entry is “inactive”; as for `OCCOCCOCCOCCO`, “inactive”; as for `CN(C)C(=N)N=C(N)N`, “inactive”.
Consider `O=[N+]([O-])c1cc(C(F)(F)F)ccc1Cl`, for which the outcome was inactive.
As for `COC(C)CCO` (stereo not given), the entry is “inactive”; as for `O=C(O)c1cn(C2CC2)c2cc(N3CCNCC3)c(F)cc2c1=O`, “inactive”; as for `C=O`, “inactive”.
To `CC(C)[C@H]1CC[C@@H](C)CC1=O` belongs “inactive”; to `CCCCCCCCCCCCCCCC(=O)O`, “inactive”; to `Cc1cccc(C)c1C`, “inactive”.
As for `Cc1c(Cl)c(=O)oc2cc(O)ccc12`, the entry is “inactive”.
Take `CCCOCC(C)O` (stereo not given): the outcome was inactive.
Take `C#C[C@]1(O)CC[C@H]2[C@@H]3CCC4=Cc5oncc5C[C@]4(C)[C@H]3CC[C@@]21C`: the outcome was inactive.
To `C=C(C)[C@@H]1CC[C@@H](C)C[C@@H]1O` belongs “inactive”; to `CC1CCC(C(C)(C)O)CC1` (stereo not given), “inactive”.
To `Cc1ccc(C(C)C)cc1O` belongs “inactive”; to `CCC(C)CCCC(C)(C)O` (stereo not given), “inactive”; to `c1ccc2sc(SN(C3CCCCC3)C3CCCCC3)nc2c1`, “inactive”.
As for `BrC1CCC(Br)C(Br)CCC(Br)C(Br)CCC1Br` (stereo not given), the entry is “inactive”.
For `O=C(O)COCCN1CCN(C(c2ccccc2)c2ccc(Cl)cc2)CC1` (stereo not given), the outcome was inactive.
To `Cc1ccc(C(=O)c2cc(O)c(O)c([N+](=O)[O-])c2)cc1` belongs “inactive”; to `Cc1ccc(C=O)cc1`, “inactive”.
To `CC1=CCC(O)(C(C)C)CC1` (stereo not given) belongs “inactive”; to `CCCCC(CC)COC(=O)/C=C\C(=O)OCC(CC)CCCC` (stereo not given), “inactive”.
Turning to `CCCc1c(OCCCOc2ccc(OCC(=O)O)cc2)ccc(C(C)=O)c1O`, the result was inactive.
As for `CCCCCC(CO)CCC` (stereo not given), the entry is “inactive”.
As for `CN(C)CCOCCN(C)C`, the entry is “inactive”.
In the case of `Cc1c(N(C)C)c(=O)n(-c2ccccc2)n1C`, the outcome was inactive.
As for `O=C[C@H](O)[C@H](O)[C@H](O)CO`, the entry is “inactive”; as for `C=CCOc1nc(OCC=C)nc(OCC=C)n1`, “inactive”.
With `CC(=O)OCCOC(C)=O`, the result was inactive.
As for `CC(c1cc2ccccc2s1)N(O)C(N)=O` (stereo not given), the entry is “inactive”; as for `NC(=O)NC1NC(=O)NC1=O` (stereo not given), “inactive”.
To `N#Cc1ccccc1` belongs “inactive”; to `COc1ccc(O)cc1`, “inactive”; to `CNC[C@H](O)c1cccc(O)c1`, “inactive”.
To `O=c1cc(-c2ccccc2)oc2cc(O)cc(O)c12` belongs “inactive”; to `c1ccc2c(c1)c1cccc3ccc4cccc2c4c31`, “inactive”.
`N#Cc1ccc(CC(=NNC(=O)Nc2ccc(OC(F)(F)F)cc2)c2cccc(C(F)(F)F)c2)cc1`: the result was inactive.
